Laboratory results: article PMC4336329 (PLoS ONE, 2015)
Hit rate of the full screen: of about 310,000 compounds, about 14,000 (4.5%) showed an effect of 50% or more. The effect is printed as a negative number. This is one part of a sample in which strong results are shown more often than they occur.

Target: human ether-à-go-go-related gene (hERG) potassium channel (human, UniProt Q12809)
Assay: primary screen, population patch clamp on CHO cells stably expressing hERG; higher = less effect of the substance
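Also: peak tail current of the secondary pulse compared with the same well before compound.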

human ether-à-go-go-related gene (hERG) potassium channel, sequence (Q12809 whole entry, looked up): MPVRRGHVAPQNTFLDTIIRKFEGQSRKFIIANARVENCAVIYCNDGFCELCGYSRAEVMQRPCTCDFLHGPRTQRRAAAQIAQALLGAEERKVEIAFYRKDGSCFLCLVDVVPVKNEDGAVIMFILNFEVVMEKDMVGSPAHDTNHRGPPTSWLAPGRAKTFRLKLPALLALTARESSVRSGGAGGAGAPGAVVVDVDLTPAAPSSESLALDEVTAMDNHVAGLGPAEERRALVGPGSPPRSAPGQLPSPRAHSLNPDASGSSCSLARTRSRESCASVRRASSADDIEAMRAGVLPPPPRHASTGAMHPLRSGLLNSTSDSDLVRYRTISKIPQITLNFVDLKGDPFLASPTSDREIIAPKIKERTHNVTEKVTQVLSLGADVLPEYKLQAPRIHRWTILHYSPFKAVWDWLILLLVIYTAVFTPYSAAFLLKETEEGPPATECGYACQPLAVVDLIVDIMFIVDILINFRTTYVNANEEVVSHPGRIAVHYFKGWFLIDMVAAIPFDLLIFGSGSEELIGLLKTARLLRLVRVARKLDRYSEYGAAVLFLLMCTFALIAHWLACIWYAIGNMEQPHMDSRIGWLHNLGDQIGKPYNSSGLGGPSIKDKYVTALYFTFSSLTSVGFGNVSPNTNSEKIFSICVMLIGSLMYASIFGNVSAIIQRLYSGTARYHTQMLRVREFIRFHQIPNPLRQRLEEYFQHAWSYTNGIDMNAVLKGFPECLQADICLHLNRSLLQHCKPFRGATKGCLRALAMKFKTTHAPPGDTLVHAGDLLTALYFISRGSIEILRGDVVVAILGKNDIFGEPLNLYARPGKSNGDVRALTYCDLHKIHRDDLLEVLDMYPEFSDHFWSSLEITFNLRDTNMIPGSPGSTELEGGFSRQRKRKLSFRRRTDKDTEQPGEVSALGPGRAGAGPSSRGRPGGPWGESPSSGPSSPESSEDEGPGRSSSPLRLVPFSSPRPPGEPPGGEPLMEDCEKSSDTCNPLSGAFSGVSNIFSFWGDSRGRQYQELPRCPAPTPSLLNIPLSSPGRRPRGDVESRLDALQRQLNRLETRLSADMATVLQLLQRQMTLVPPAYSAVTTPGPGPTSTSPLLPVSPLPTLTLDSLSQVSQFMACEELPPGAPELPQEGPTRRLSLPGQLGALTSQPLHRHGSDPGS

Compound	hERG current change (%, negative = inhibition) at 10uM
COc1ccc(CCN(C)C(=O)c2cc(-c3ccc(C)cc3)nc3ccccc23)cc1OC	-26.7%
CCOC(=O)C1CCN(c2c(N3CCCC(C(=O)OCC)C3)c(=O)c2=O)CC1 (stereo not shown)	-22.8%
COc1cc(C)c(CN2CCC(Oc3ccc(C(=O)N4CCCC4)cc3)CC2)cc1C	-43.1%
COc1cc(OC)c(CN2CCCN(C)CC2)cc1Br	18.1%
NC(=O)COc1ccc(Cc2ncc(C(F)(F)F)cc2Cl)cc1	-2.34%
CCc1ccc(N(CC(=O)NC(C)(C)C)C(=O)CNC(=O)c2cccs2)cc1	15.5%
CSCC(C)N1CCC(n2nccc2NC(=O)c2ccc3c(c2)OCO3)CC1 (stereo not shown)	-2.95%
O=C(Nc1cc(S(=O)(=O)N2CCOCC2)ccc1N1CCCCC1)c1cc(-c2ccccn2)nc2ccccc12	0.703%
Cc1c(C(=O)NNC(=O)c2ccncc2)oc2ccc(Br)cc12	-68.5%
O=C(COc1ccccc1)NCCSCc1ccc(Cl)cc1	-12.6%
CCCNC(=O)OC[C@H]1O[C@H](CCO/N=C/[C@@H](OC)[C@H](C)/C=C/CC(=O)OC)C=C[C@@H]1Oc1ccc(OC)cc1	-11.1%
Cc1nn(C(=O)c2cccc([N+](=O)[O-])c2)c(C)c1Sc1ccccc1	7.61%
O=C(c1ccco1)N1N=C(c2cccs2)CC1c1ccc(F)cc1 (stereo not shown)	-29%
Cc1noc2ncnc(N3CCN(c4ccc(F)cc4)CC3)c12	-38.3%
O=C(c1cc(-c2ccc(F)cc2)nc2ccccc12)N1CCN(C2CCS(=O)(=O)C2)CC1 (stereo not shown)	-69%
Cc1ccc(NC(=O)CCN2CCN(C/C=C/c3ccccc3)CC2)cc1.Cl	-90.9%
CCC(CO)N=CC1=C(O)CC(c2ccccc2)CC1=O (stereo not shown)	17.1%
C/C(=N\NC(=O)CN1CCN(Cc2ccc(C)cc2)CC1)c1ccncc1	-74.8%
O=C(Nc1nc2n(n1)C(c1ccc(Cl)cc1)CC(c1ccc(Cl)cc1)N2)c1ccco1 (stereo not shown)	-38.3%
CN1CCN(CC#CCOc2ccc(Cl)cc2)CC1.O=C(O)C(=O)O	-0.0359%

Compound	hERG current change (%, negative = inhibition) at 10uM
Cc1ccc(-c2c[n+](CC(=O)Nc3nc(-c4ccc(F)cc4)cs3)c3n2CCC3)cc1.[Cl-]	-74.2%
O=C(CSc1nc2c(c(=O)n1-c1ccc(Br)cc1)SCC2)NCC1CCCO1 (stereo not shown)	-60.9%
CCOC(=O)c1[nH]c2ccc(OCC)cc2c1NC(=O)CN1CCN(c2ccccc2)CC1	17.9%
CS(=O)(=O)N(Cc1ccc(C(=O)NN=C2CCCCCC2)cc1)c1ccccc1	-7.08%
COc1ccc(C(=O)OCC(=O)c2ccc(C3CCCCC3)cc2)cc1	5.66%
Cc1cccc2c(C(=O)O)c3cccc(C)c3nc12	1.39%
COc1ccccc1NC(=O)CSc1ccc2nnc(-c3ccccn3)n2n1	0.136%
COc1ccc(-n2ncc3c2CC(C)(C)CC3NC(=O)c2oc(C)cc2C)cc1 (stereo not shown)	15.2%
Cl.O=C1C2CCCN2C(=O)N1CCCN1CCN(c2cccc(Br)c2)CC1 (stereo not shown)	-9.07%
Cc1cccc(NC(=O)CN2CCOCC2)c1C	13.9%
COC(=O)C1=C(c2cc3ccccc3s2)C[C@@H]2CC[C@H]1N2C(=O)NCCNC(C)=O	2.06%
CC(C)=NN/C(N)=N/C(=S)Nc1ccc(C)cc1	-3.24%
CN(C)S(=O)(=O)c1cccc(C(=O)NC2CCSc3ccccc32)c1 (stereo not shown)	-5.74%
O=C(COC(=O)c1cc[n+]([O-])cc1)Nc1ccc(Cl)cc1C(F)(F)F	24.9%
O=C(Oc1ccc(-c2nc(-c3ccccn3)no2)cc1)c1ccccc1	7.73%
Cc1cccc(N=Nc2ccc(O)c3ncccc23)c1	-8.51%
CN1CCN(CC(=O)NC23CC4CC(CC(C4)C2)C3)CC1.Cl	4.19%
COc1ccc(C(=O)N2CCN(Cc3cc(OC)ccc3OC)CC2)cc1.O=C(O)C(=O)O	-36%
Cc1ccc2nc(/C(C#N)=C\c3ccc(Oc4ccc(C(F)(F)F)cc4[N+](=O)[O-])cc3)[nH]c2c1	20.8%
O=C(/C=C/c1ccc2c(c1)OCO2)Nc1nc(-c2ccc(F)cc2F)cs1	9.08%

Compound	hERG current change (%, negative = inhibition) at 10uM
Brc1ccc(-c2noc(-c3ccccn3)n2)o1	2.68%
COc1cccc(CNCc2ccccn2)c1OC	5.32%
COc1ccc(NC(=O)CSc2nnc(-c3ccccn3)n2N)cc1Cl	-2.27%
CCN1CCN(c2ccc(S(=O)(=O)N3CCCC3)cn2)CC1	16.2%
C[C@H](NC(=O)c1ccccc1Cl)C(=O)OCC(=O)N1CCN(c2ccccc2)CC1	-9.59%
CCCN(C(=O)CCOc1ccc(C(C)(C)C)cc1)c1c(N)n(Cc2ccccc2)c(=O)[nH]c1=O	29.7%
O=S(=O)(Nc1ccc(Cl)cc1)c1ccc2c(c1)CCO2	-3.21%
CC(=O)c1cccc(OCc2cc(C(=O)NC3CCN(Cc4ccccc4)CC3)no2)c1	-62.9%
CCC(=O)Nc1cc(C(F)(F)F)ccc1N1CCOCC1	1.09%
O=S(=O)(Cc1ccccc1Cl)N1CCCCC1	1.5%
CC(CC(=O)N1CCN(c2ccc(C(F)(F)F)cn2)CC1)n1ccnc1 (stereo not shown)	-66.2%
CCC(C)(C)NC(=O)C(c1ccc(OC)cc1)N(C(=O)CCC(=O)Nc1cc(C)on1)c1ccc2c(c1)OCCO2 (stereo not shown)	11.1%
O=c1[nH]c(=O)n(Cc2ccco2)c(O)c1C=NC1CCN(Cc2ccccc2)CC1	-59.2%
Cc1ccc2c(c1)c1c(n2CC(O)CNC2CCCCC2)CCCC1.Cl (stereo not shown)	-37.4%
O=C(O)CCC(=O)NNC(=O)c1cccc(Br)c1	-0.791%
COC(=O)c1[nH]c2ccccc2c1NC(=O)CN1CCN(C/C=C/c2ccccc2)CC1	-76.4%
CCc1cccc(NC(=O)COC(=O)C2CCN(c3ccc(C(F)(F)F)cn3)CC2)c1	-4.68%
CC1CN(C(=O)CCC(=O)NCCCN2CCC(Cc3ccccc3)CC2)c2cc(Cl)ccc2O1 (stereo not shown)	-72.7%
